# ELG1 DNA repair: blocks ELG1-dependent DNA repair in HEK293T cells; HEK293T ELG1-luciferase reporter, luminescence, 16 h; DNA damage induced by 5-fluorouridine; Potency, µM (highest dose often 46.1 µM), for inactives: top-dose activity change, negative = inhibition, usual class: inhibitors; 330,000 compounds, 2.3% hits; note: nearly all actives have a fitted effect of over 55% in size
#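 Step one: seed 2,000 cells per well. Step two: pin-transfer compound or DMSO alongside 5-fluorouridine. Step three: incubate 16 hr, 37 °C, 5% CO2. Step four: add ONE-Glo, wait 30 min, read luminescence.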
# TDP1 cell CPT: DT40-hTDP1 cell growth loss with CPT. Potency, µM (highest dose often 46.2 µM), for the others: at the top dose activity change, negative = growth inhibition, usual class: inhibitors. 420,000 compounds, 12% hits. chicken DT40 Tdp1-/-;hTDP1 cells + 20 nM CPT, ATP luminescence, 48 h; note: nearly all actives have a fitted effect of over 55% in size
#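 Cell growth measured by CellTiter-Glo luminescence after a minimum 48 h, 37 C compound exposure with 20 nM CPT in Tdp1-knockout DT40 cells stably expressing hTDP1, seeded 400/well; qHTS titration format.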
# ALOX12 inh: ALOX12 (human) lipoxygenase inhibition | purified 12hLO, xylenol orange hydroperoxide absorbance | 580,000 compounds, 1.1% hits | P18054 | Potency, µM (series often up to 108 µM), for the others: top-dose activity change, negative = inhibition, usual class: inhibitors
#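 Purified human 12hLO at 150 nM in 25 mM Hepes, 0.01% Triton X-100, pH 7.0, preincubated 15 min at room temperature with compound. Reaction started with 40 uM arachidonic acid, 30 min at room temperature. Hydroperoxide measured by Fe-xylenol orange, 573/405 nm absorbance ratio.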
# DT40 TDP1 no CPT: qHTS for Inhibitors of human tyrosyl-DNA phosphodiesterase 1 (TDP1): qHTS in cells in absence of CPT. DT40 Tdp1-/- hTDP1 cells, no CPT, ATP luminescence, 48 h. Potency, µM (highest dose often 46.2 µM), inactives show at the highest dose activity change, negative = growth inhibition, hits mostly inhibitors. 420,000 compounds, 15% hits; note: nearly all actives have a fitted effect of over 55% in size
#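 Chicken DT40 Tdp1-/- cells stably complemented with human TDP1 were seeded at 400 cells/well with DMSO in place of 20 nM camptothecin. After compound pinning, cells grew at least 48 hr at 37 °C; viability read by CellTiter-Glo luminescence.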
# Gal4-VP16 FLuc: counter-screen for ROR gamma inhibitors: Gal4-VP16 reporter. Potency, µM (titrated, usually from 53.6 µM), without a hit: at the highest dose activity, negative = inhibition, hits mostly inhibitors. Drosophila S2 Gal4-VP16 UAS-luciferase, luminescence, 20 h. 310,000 compounds, 3.5% hits;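 note: Gal4-VP16 expression switched on by copper sulfate through the metallothionein promoter; nearly all actives have a fitted effect of over 50% in size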
# RORgamma inh: inhibitors of mouse ROR gamma transcriptional activity. P51450. Drosophila S2 Gal4-RORgamma UAS-luciferase reporter, 20 h. Potency, µM (series often up to 53.6 µM), for inactives: top-dose activity change, negative = inhibition, hits mostly inhibitors. 310,000 compounds, 5.4% hits; note: nearly all actives have a fitted effect of over 60% in size
# Target sequence (P51450 whole entry, looked up, the tested form may be a part): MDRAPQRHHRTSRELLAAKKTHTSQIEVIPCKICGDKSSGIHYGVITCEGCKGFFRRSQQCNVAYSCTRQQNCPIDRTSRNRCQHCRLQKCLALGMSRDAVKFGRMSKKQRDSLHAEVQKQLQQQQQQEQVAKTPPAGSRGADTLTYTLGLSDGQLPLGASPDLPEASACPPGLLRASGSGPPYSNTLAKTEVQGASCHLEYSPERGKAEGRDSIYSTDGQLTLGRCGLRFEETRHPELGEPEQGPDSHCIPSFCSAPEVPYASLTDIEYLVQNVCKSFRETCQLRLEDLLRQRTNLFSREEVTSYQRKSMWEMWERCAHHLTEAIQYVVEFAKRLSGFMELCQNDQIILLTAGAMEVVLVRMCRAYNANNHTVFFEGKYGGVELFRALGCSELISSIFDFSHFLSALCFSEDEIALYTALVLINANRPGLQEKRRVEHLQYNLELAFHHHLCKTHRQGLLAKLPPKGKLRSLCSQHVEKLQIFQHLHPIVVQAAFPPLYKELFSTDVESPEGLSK
#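 Schneider cells (Drosophila), stable Gal4 DBD–ROR gamma + UAS-luc; 1 hr cmpd preincubation; Cu2+ induction 700 uM final; 20 hr ambient; luminescence.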
# * hit, by the source's call; i = inactive; ? = inconclusive; . = no result shown; [ ] = dose if it differs, or a comment. This is a sample that favours compounds with a hit; in the whole collection about 15% have one here. Calls come from the whole dose curve; as a rule, active = well fitted curve in the direction sought with a large enough effect; inconclusive = small, poorly fitted or top-dose-only effect, or another doubt; inactive = no such curve, though single readings can be large; an effect the other way counts as inactive or inconclusive. % is set by controls: 0 for no effect and ±100 for the full control effect; potency is the fitted concentration of half-maximal effect.
SMILES,ELG1 DNA repair,TDP1 cell CPT,ALOX12 inh,DT40 TDP1 no CPT,Gal4-VP16 FLuc,RORgamma inh
CCOC(=O)[C@H]1[C@H]2COc3ccc(Cl)cc3[C@@H]2N2C(=O)c3cc(Cl)ccc3NC(=O)[C@@]12C,?,13µM*,-58.4%,?,.,.
COCc1nnc(NC(=O)c2ccc3ccn(C)c3c2)s1,.,.,28.1%,.,.,.
COc1cccc(/C=N/NC(=O)c2cccc3ccccc23)c1OC,.,?,i,?,.,.
COC(=O)/C(=C\Nc1ccc(Cl)cc1Cl)NC(=O)c1ccccc1,.,-28.5%,53.3%,?,10.4%,42.8%
CCc1ccc2c(CN3CCc4cc(S(N)(=O)=O)ccc43)cc(=O)oc2c1,.,.,14.1µM*,.,.,.
O=C(Cc1cc(Cl)c2c(c1)OCCO2)NC1CCN(C2CC2)CC1,.,.,2.7%,.,.,.
Cc1nc(NC(=O)CSc2nc3ccccc3s2)sc1C(=O)N(C)C,-18.9%,-4.0%,39.8µM*,?,-10.6%,-36.1%
Cc1nc2cc(-c3ccccc3)nn2c(C)c1CCC(=O)NCc1ccc2c(c1)OCO2,.,.,-50.4%,.,.,.
COc1cccc(-c2cc(C(=O)N3CCN(C(=O)c4ccc(Br)o4)CC3)[nH]n2)c1,.,.,-1.0%,.,.,.
COc1cccc(OCc2cc(C3Nc4ccccc4C(=O)N3Cc3ccccc3)ccc2OC)c1 (configuration not stated),.,-26.9%,.,?,.,.
COC(=O)c1ccc(/C=N\NC(=O)c2c(C)nc3ccc(Cl)cn23)cc1,?,?,.,10.3µM*,-17.4%,-2.4%
Cc1ccc2sc(NNC(=O)C3=COCCO3)nc2c1C,-4.8%,8.0%,-6.2%,-3.1%,?,5.62µM*
c1ccc(Cn2c(SCc3nc4ccccc4s3)nnc2-c2ccco2)cc1,?,14.6µM*,0.0%,?,10.6%,-33.5%
COc1ccc(OCCn2cnc3ccccc32)cc1,-6.0%,-6.3%,0.0%,?,-4.9%,34.9%
NC(=O)CC(NC(=O)c1cccc(Br)c1)c1ccc(N2CCN(c3ccccn3)CC2)c([N+](=O)[O-])c1 (configuration not stated),0.8%,14.6µM*,?,13µM*,-21.5%,25.3%
O=C(NC(=S)NCCc1ccccc1)c1ccccc1,?,-24.1%,?,-19.3%,?,5.62µM*
O=C(Nc1ccc2ccc(=O)oc2c1)C1=Cc2ccccc2OC=C1,.,.,-3.2%,.,.,.
COc1ccc(-c2cc3nc4c(c(=O)n3[nH]2)CN(C(=O)CCCc2nc3ccccc3s2)CC4)cc1,.,.,3.2%,.,.,.
CCCCNc1nc(Nc2ccc(C)c(Cl)c2)c2cnn(C)c2n1,18.3µM*,23.1µM*,?,?,?,29.8%
Cn1c(CNS(=O)(=O)c2ccc(Cl)cc2)n[nH]c1=S,8.8%,3.8%,-8.7%,-16.7%,0.2%,-11.9%
Clc1ccc(C2Cn3nnc(-c4nc(-c5cccc(Cl)c5)no4)c3CO2)cc1 (configuration not stated),.,.,30.6%,.,.,.
Cc1ccc(C)c(-c2[nH]ncc2CN2CCCn3nc(CO)cc3C2)c1,.,.,29.2%,.,.,.
COC(=O)C1=C(C)N(CCCC(=O)O)C(=O)NC1c1ccc(Br)cc1 (configuration not stated),16.6%,6.0%,?,-4.8%,0.5%,4.9%
CC(C)(C)c1ccc(C(=O)NC(=S)N2CCCC2)cc1,?,-20.3%,447.1%,?,0.891µM*,0.708µM*
CCn1nc(C(=O)OCC(=O)Nc2nc(-c3ccc(C)c(C)c3)cs2)c2ccccc2c1=O,.,.,-41.5%,.,.,.
SMILES,ELG1 DNA repair,TDP1 cell CPT,ALOX12 inh,DT40 TDP1 no CPT,Gal4-VP16 FLuc,RORgamma inh
CCN(CC)C(=O)CSc1nc2cc3c(cc2c(=O)n1Cc1ccc(OC)cc1)OCO3,-23.2%,23.1µM*,-26.7%,18.4µM*,6.7%,31.1%
Cc1cccc(Nc2nnc(SCC(=O)NC3CCCc4ccccc43)s2)c1C (configuration not stated),?,14.6µM*,-12.1%,8.2µM*,-10.9%,6.6%
CC1CCCCN1C(=O)CSc1nc2cc3c(cc2c(=O)n1Cc1ccc2c(c1)OCO2)OCO3 (configuration not stated),?,20.6µM*,?,23.1µM*,0.4%,0.4%
O=C(CSc1ccccc1)Nc1ccc(Cl)c(S(=O)(=O)N2CCOCC2)c1,13µM*,-1.6%,-25.6%,-26.4%,.,.
COc1ccc(N2CC(C(=O)Nc3c(C)nn(C)c3C)CC2=O)cc1 (configuration not stated),.,.,15.1%,.,.,.
CCCCS/C(N)=N/N=C/c1cc(C)ccc1O,?,4.11µM*,162.0%,5.17µM*,5.01µM*,5.62µM*
Cc1ccccc1OCCCCn1c(CO)nc2ccccc21,?,9.2µM*,0.2%,10.3µM*,-4.4%[10 µM],-37.5%
Cc1ccc(Cl)c(OCc2n[nH]c(=S)n2C)c1,.,.,31.6µM*,.,.,.
O=C(c1ccccc1)N1CCC(N2C(=O)C(O)C23CCCCC3)CC1 (configuration not stated),.,.,39.1%,.,.,.
O=C(NCCc1ccccn1)c1cc(-c2ccc(Cl)c(Cl)c2Cl)nc2ccccc12,?,?,-17.5%,18.4µM*,?,?
CC(CNC(=O)CN1C(=O)NC2(CCOc3ccccc32)C1=O)c1ccccc1 (configuration not stated),2.8%,14.6µM*,21.5%,?,.,.
COc1cccc(CCNC(=O)c2c(O)nc3ccccn3c2=O)c1,.,23.1µM*,0.0%,20.6µM*,.,.
C/C(=N\NC(=O)c1cccc(F)c1)c1ccc(Br)s1,-19.8%,5.62µM*,24.1%,7.08µM*,1.26µM*,0.794µM*
COCCNc1nc(Oc2ccc(C(N)=O)cc2)c2sccc2n1,.,?,1.2%,?,.,.
O=C1C2C3C=CC(CNS(=O)(=O)c4ccccc4)(O3)C2C(=O)N1c1ccc(Cl)cc1 (configuration not stated),0.8%,25.9µM*,-22.3%,?,?,-106.0%
CCN(Cc1ccc(OC)c(OC)c1)C(=O)c1cc2ccccc2oc1=O,.,.,-26.5%,.,.,.
O=C1N(Cc2cccc(Cl)c2)C[C@@H]2C[C@@H](c3ccc4nonc4c3)N3CCC[C@@]123,?,?,-7.0%,18.4µM*,-0.4%,1.8%

# Bioassay records deposited in PubChem BioAssay by National Center for Advancing Translational Sciences (NCATS).
